Consider nine molecules from PubChem BioAssay.

The nature of experiment [1]: compounds altering viability of human ES cells (AID 493140; call rule not given here;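 further: cells exposed to compounds for four days before counting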). The settings on record: human embryonic stem cell survival screen; stronger effect = higher value.
Experiment [2] is described as follows: P. berghei load reduction in hepatocytes – cell-based, HepG2, luciferase luminescence, HepG2 viability, primary screen (AID 624349; in the data active means parasite load remaining mostly below about 12%, no sharp cut-off; inactive means mostly above about 10%;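 further: 100% = mean of DMSO negative control wells on the same plate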). The settings on record: P. berghei liver stage in HepG2, luciferase luminescence, concentration not given here; parasite load remaining: stronger effect = lower value; viability: measured here: HepG2 viability without parasites.
Experiment [3] in a line: viability loss with induced miR-34 in A549 – imaging, A549 dox-inducible miR-34, nuclei and caspase counts, primary screen (AID 1347080). The settings on record: A549 miR-34 inducible, Hoechst nuclei count, 48 h.
Experiment [4] is described as follows: MELAS cybrid and Rieske KO viability enhancers – cell-based, MELAS cybrids, Rieske KO mouse fibroblasts, CellTiter-Glo, primary screen (AID 1508586;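 active means mean z-score across replicates of 1.96 or higher in either the MELAS or the Rieske mutant cell line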;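 further: z relative to plate mean and SD of compound and empty wells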). As to conditions: low glucose. (In general: Cellular ATP, detected with luciferase, serves as a proxy for viable cell number.)
Experiment [5] can be described thus: galactose survival enhancers in mitochondrial complex I cybrids – cell-based, galactose medium, ATP luminescence, primary screen (AID 1645843;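 active means z-score of at least 1.8 in each of two replicates, scored against plate mean and spread of sample wells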;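 further: positive z means more ATP and so rescue of galactose-driven cybrid death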). The settings on record: complex I mutant cybrid cells, 72 h, stronger effect = higher value.
Experiment [6] concerns the target ATP-dependent translocase ABCB1 (Homo sapiens) (UniProt P08183). Kind of experiment: P-glycoprotein substrate transport blockade – cell-based (AID 377; in the data active means fluorescence slope change above about 50%). As to conditions: MDR1-expressing cells, fluorescent substrate accumulation slope; stronger effect = higher value; concentration not given here.
Experiment [7] addresses Mitogen-activated protein kinase 7 (Homo sapiens) (UniProt Q13164). Kind of experiment: Gal4-ERK5 driven luciferase induction – cell-based, HTS, primary screen (AID 1508626;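 active means luciferase signal above three times the same-plate solvent-only control wells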;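 further: luciferase driven by Gal4-ERK5 fusion binding five Gal4 sites before minimal TATA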). The settings on record: HeLa Gal4-ERK5 transactivation, 18 h, at 5 µM, stronger effect = higher value.
Setting [8] is: measured here: relative caspase fold change +Dox/-Dox.
Where [9] appears, read: measured here: total cells with miR-34 induction, stronger effect = lower value.
[10] abbreviates: measured here: total cells without miR-34 induction.
Where [11] appears, read: MELAS cybrid survival, CellTiter-Glo 48 h, stronger effect = higher value.
Setting [12] is: Rieske KO mouse fibroblast survival, CellTiter-Glo 72 h.
Setting [13] is: stronger effect = lower value, cell number ratio, induced over uninduced.

Where “and” joins values, the source holds several entries; their conditions need not be identical. Identical values can stand only once. Inconclusive results are not listed. More than one record can exist for a structure, and the calls need not agree. Calls of active or inactive are those of the source.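 How the source made its calls, unless noted: active means compounds whose cell count with miR-34 switched on is under 0.7 times the count with it off; inactive means the rest.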

Chain of ATP-dependent translocase ABCB1 (Homo sapiens) (P08183 whole entry, looked up, the tested form may be a part): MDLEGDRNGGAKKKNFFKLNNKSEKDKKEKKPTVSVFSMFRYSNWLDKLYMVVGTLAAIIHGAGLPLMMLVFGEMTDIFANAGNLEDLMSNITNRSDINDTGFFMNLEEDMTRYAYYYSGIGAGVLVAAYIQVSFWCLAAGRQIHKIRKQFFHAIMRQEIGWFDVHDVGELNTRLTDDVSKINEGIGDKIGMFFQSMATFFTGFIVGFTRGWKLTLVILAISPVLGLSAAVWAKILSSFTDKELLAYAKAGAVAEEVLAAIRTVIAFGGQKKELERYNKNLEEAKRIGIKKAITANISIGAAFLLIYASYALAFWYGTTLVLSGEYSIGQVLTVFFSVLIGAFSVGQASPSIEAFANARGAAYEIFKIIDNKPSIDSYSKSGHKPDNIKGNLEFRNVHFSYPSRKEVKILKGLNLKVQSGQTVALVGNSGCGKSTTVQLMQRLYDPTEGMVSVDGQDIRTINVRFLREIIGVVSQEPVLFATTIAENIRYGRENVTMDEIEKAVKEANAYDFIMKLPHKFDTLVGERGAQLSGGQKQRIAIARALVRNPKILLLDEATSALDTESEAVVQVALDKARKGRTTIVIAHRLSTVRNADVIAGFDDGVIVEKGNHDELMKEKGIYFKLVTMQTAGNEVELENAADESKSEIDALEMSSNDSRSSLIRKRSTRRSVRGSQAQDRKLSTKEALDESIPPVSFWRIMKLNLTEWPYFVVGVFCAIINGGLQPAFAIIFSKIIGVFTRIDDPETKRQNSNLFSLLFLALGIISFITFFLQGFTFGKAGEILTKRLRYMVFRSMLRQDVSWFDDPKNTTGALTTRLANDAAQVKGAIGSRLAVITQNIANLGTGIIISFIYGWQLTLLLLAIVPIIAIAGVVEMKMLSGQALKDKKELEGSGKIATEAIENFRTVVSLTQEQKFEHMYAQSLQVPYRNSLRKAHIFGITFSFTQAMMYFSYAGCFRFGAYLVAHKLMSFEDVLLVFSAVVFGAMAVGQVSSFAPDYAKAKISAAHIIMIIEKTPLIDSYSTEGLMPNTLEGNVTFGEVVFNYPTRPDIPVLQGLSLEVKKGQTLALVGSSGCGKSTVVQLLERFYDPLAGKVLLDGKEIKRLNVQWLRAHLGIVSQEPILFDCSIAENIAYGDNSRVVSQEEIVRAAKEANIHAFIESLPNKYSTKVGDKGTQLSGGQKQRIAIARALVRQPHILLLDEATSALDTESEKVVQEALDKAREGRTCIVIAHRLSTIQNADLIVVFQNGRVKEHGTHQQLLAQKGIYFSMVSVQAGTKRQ
Chain of Mitogen-activated protein kinase 7 (Homo sapiens) (Q13164 whole entry, looked up, the tested form may be a part): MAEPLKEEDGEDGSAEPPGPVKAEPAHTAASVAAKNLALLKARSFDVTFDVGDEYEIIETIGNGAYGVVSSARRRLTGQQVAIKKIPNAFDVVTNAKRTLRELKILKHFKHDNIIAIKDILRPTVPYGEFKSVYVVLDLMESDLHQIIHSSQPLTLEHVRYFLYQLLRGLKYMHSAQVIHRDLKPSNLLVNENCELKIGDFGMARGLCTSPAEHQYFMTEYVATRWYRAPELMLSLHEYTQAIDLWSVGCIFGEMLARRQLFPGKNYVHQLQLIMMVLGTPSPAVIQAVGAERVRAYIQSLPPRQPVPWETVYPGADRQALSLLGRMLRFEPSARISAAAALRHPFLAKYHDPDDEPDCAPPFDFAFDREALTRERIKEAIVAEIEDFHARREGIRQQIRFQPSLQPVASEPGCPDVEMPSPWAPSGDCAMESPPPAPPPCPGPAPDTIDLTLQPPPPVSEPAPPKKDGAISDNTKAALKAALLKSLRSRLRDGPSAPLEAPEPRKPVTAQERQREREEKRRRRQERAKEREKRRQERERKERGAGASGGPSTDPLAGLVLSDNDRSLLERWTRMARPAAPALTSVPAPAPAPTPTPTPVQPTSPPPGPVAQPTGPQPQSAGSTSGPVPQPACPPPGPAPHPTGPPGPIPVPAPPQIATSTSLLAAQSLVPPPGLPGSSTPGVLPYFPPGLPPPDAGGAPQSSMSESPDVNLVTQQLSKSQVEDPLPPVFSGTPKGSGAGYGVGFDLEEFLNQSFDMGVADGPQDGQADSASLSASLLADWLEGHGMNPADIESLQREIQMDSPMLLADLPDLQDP

The term viability denotes a read-out of living cells in per cent, often relative to untreated cells. For the molecule `CCCCCC[C@H]1C(=O)O[C@H](C)C(NC(=O)c2cccc(NC=O)c2O)C(=O)O[C@@H](C)[C@@H]1OC(=O)CC(C)C` (stereo partly specified), the survival in experiment [1] is 38.8 (inactive). For the same molecule, in experiment [2], the parasite load remaining is 0.52% (inactive) and 0.28% (active). Moreover, in experiment [2], the viability was 30.3% and 71%. Also, the fold change in experiment [3] (stronger effect = lower value) was 1.21 (inactive); in experiment [3] (setting [8]) it was 0.771. Moreover, the cell count in experiment [3] (setting [9]) was found to be 3300; in experiment [3] (setting [10]), 2720. Also, the results for the z-score in experiment [4] (setting [11]) and in experiment [4] (setting [12]) were 0.402 (inactive) and 0.0989, respectively.

Turning to `C[C@]12CC[C@@H](O)C[C@@H]1CC[C@@H]1[C@@H]2CC[C@]2(C)C(=O)CC[C@@H]12`, in experiment [1], the survival is 13.1 (inactive). Further, the parasite load remaining in experiment [2] is 90.4% (inactive) and 71.8% (inactive). Also, the viability in experiment [2] was 90.3% and 79.5%. Besides, the fold change in experiment [3] (stronger effect = lower value) was 0.869 (inactive); in experiment [3] (setting [8]), 1.48. Further, the cell count in experiment [3] (setting [9]) was 8170; in experiment [3] (setting [10]), 9410. The z-score in experiment [4] (setting [11]) is 0.119 (inactive); in experiment [4] (setting [12]) it was -0.286.

`CCCCC(C#N)(Cn1cncn1)c1ccc(Cl)cc1` (stereo unspecified): in experiment [2], the parasite load remaining is 18.9% (inactive). The viability in experiment [2] turned out to be 67.5%. In addition, the fold change in experiment [3] (stronger effect = lower value) was 0.938 (inactive); in experiment [3] (setting [8]), 1.46. Also, the figures for the cell count in experiment [3] (setting [9]) and in experiment [3] (setting [10]) were 9220 and 9830, respectively. For the same molecule, the z-score is 0.49 (inactive) in experiment [4] (setting [11]), -0.243 in experiment [4] (setting [12]) and 0.815 (inactive) in experiment [5].

On to `C[N+]1(C)C2CC[C@H]1CC(OC(=O)C(CO)c1ccccc1)C2` (stereo partly specified), for which, in experiment [2], the parasite load remaining is 93.5% (inactive). Besides, the viability in experiment [2] came out at 105%. Further, the fold change was 0.955 (inactive) in experiment [3] (setting [13]) and 1.32 in experiment [3] (setting [8]). Moreover, the cell count in experiment [3] (setting [9]) came out at 8910; in experiment [3] (setting [10]) it was 9340. The z-score in experiment [4] (setting [11]) is 0.0273 (inactive); in experiment [4] (setting [12]), -0.854.

As for `CCC1(C)CC(=O)NC(=O)C1`, in experiment [1], the survival is 3.92 (inactive). In experiment [2], the parasite load remaining is 94.7% (inactive). The viability in experiment [2] stood at 101%. Moreover, the fold change was 0.856 (inactive) and 0.868 (inactive) in experiment [3] (stronger effect = lower value); 1.33 and 1.2 in experiment [3] (setting [8]). Besides, the cell count in experiment [3] (setting [9]) was 8070 and 7990; in experiment [3] (setting [10]), 9420 and 9200. In addition, the z-score in experiment [4] (setting [11]) was -0.143 (inactive) and 0.0597 (inactive); in experiment [4] (setting [12]) it was -0.288 and -0.916.

`CN[C@@H]1[C@@H](O)[C@@H](O[C@@H]2[C@@H](O)[C@H](O[C@H]3O[C@H]([C@@H](C)NC)CC[C@H]3N)[C@@H](N)C[C@H]2N)OC[C@]1(C)O`: the parasite load remaining in experiment [2] is 20.1% (inactive). Also, the viability in experiment [2] came to 64.5%. For the same molecule, the fold change in experiment [3] (stronger effect = lower value) was 0.872 (inactive); in experiment [3] (setting [8]), 1.03. The results for the cell count in experiment [3] (setting [9]) and in experiment [3] (setting [10]) were 10000 and 11500, respectively. For the same molecule, the z-score in experiment [4] (setting [11]) was 0.508 (inactive); in experiment [4] (setting [12]), 0.179.

As to `Oc1cc2c(cc1O)C1c3ccccc3CNC1CC2` (stereo unspecified), the fold change in experiment [3] (setting [13]) is 0.881 (inactive); in experiment [3] (setting [8]), 2.62. For the same molecule, the cell count in experiment [3] (setting [9]) is 9630; in experiment [3] (setting [10]) it was 10900. The z-score in experiment [5] is -1.86 (inactive).

For `Oc1ccc2c3c1OC1C(O)CC[C@@]4(O)C(C2)N(CC2CCC2)CC[C@]314` (stereo partly specified), the fold change in experiment [3] (stronger effect = lower value) was 0.877 (inactive); in experiment [3] (setting [8]), 1.82. In addition, the cell count came out at 8530 in experiment [3] (setting [9]) and 9720 in experiment [3] (setting [10]). For the same molecule, the z-score in experiment [5] is 0.8 (inactive).

Take `C[C@]12CC[C@H]3[C@@H](CC[C@]4(O)C[C@@H](O)CC[C@]34C=O)[C@@]1(O)CC[C@@H]2C1=CC(=O)OC1`: the fluorescence slope change in experiment [6] was 11.2% (inactive). Also, the survival in experiment [1] is 1.42 (inactive). In addition, the parasite load remaining in experiment [2] was 0.385% (inactive). In addition, in experiment [2], the viability turned out to be 54%. In addition, the values for the fold change in experiment [3] (stronger effect = lower value) and in experiment [3] (setting [8]) were 1.08 (inactive) and 0.794, respectively. For the same molecule, the cell count in experiment [3] (setting [9]) was 773; in experiment [3] (setting [10]) it was 713. The luciferase signal in experiment [7] was 16 AU (inactive).
